High-throughput results deposited in PubChem BioAssay by National Center for Advancing Translational Sciences (NCATS).
PI4K2A block: inhibitors of human PI4K2A; activity change, negative = inhibition, % at 76.9 µM; actives 0.13% (n = 420,000); AID 1346378; purified PI4K2A, ADP-Glo luminescence, 1 h; stronger effect = lower value; Q9BTU6; in the data active means activity change below about -50%;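 further: -100% = wells without enzyme as full effect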
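ADP-Glo luminescence measured ADP generated by PI4K2A enzyme (4 ug/mL before mixing) with 1.2 mM PI substrate (pre-mix) and 300 microM ATP (pre-mix). Tris pH7.5 buffer with MgCl2, Triton X-100; 1 h reaction at ambient temperature.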
PI5P4Ka inh: blocks human PI5P4K alpha kinase activity. max response, %. AID 652105. P48426. PI5P4Kalpha enzyme, ADP-Glo luminescence, 60 min; stronger effect = lower value. actives 1.2% (n = 330,000); active means max response of -50% or lower; further: value at the top dose of about 77 µM; on the % scale 0 is the no-effect control and ±100 the full control effect
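Human PI5P4Kalpha with substrate in 0.038 M HEPES pH 7.4, 0.28 mM EGTA, 0.1% CHAPS, 5% DMSO; reaction started with 5 microM ATP (final), 60 min at room temperature. ADP formed read by ADP-Glo luminescence.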
LDHA block: inhibitors of human lactate dehydrogenase A | P00338 | purified LDHA, NADH/diaphorase-resazurin fluorescence; stronger effect = lower value | activity change, % (values are at about 110 or 230 µM) | actives 0.15% (n = 480,000) | AID 1347041; in the data active means activity change below about -30%;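 further: plate controls were DMSO wells for no effect and wells without enzyme for full effect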
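Remaining NADH was detected by diaphorase (0.133 mg/mL) converting 37 µM resazurin to fluorescent resorufin, read at 0 and 20 minutes. The preceding 5-minute room-temperature reaction used 2 nM LDHA, 0.2 mM sodium pyruvate and 0.06 mM NADH at pH 7.4.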
DRD3 agonist: D3 dopamine receptor (human) agonism; P35462; max activation, %; actives 0.58% (n = 410,000); AID 652048; D3R DiscoveRx beta-arrestin cells, luminescence, 90 min; in the data active means max activation above about 30%; further: 0% is about no effect
Target sequence (P35462 whole entry, looked up): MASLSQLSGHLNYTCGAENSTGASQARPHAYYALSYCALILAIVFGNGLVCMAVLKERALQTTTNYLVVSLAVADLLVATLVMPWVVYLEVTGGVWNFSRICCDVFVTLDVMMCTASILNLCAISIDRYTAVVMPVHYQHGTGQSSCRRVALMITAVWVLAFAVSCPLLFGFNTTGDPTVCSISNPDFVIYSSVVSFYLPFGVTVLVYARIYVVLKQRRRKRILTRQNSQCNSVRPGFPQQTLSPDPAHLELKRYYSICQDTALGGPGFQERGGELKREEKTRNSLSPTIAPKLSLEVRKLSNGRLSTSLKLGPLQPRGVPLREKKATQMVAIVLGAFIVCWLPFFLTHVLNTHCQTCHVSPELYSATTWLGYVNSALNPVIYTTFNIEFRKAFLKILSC
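Cells at 1500/well, incubated overnight, then treated with pinned compounds (dopamine as control) for 90 min at 37 degrees C. DiscoveRx reagent added for 30 - 60 minutes at room temperature; luminescence read.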
D3 antag: antagonists of human D3 dopamine receptor | P35462 | actives 2.5% (n = 360,000) | D3R cells, DiscoveRx beta-arrestin luminescence, antagonist mode; stronger effect = lower value | AID 652054 | max response, negative = inhibition, %; in the data active means max response below about -50%; further: on the % scale 0 is the no-effect control and ±100 the full control effect
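Cells expressing the human receptor were seeded at 1500 cells/well, incubated overnight at 37 degrees C in 5% CO2, then exposed to library compounds with dopamine controls for 90 minutes at 37 degrees C before luminescent detection.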
* hit, by the source's call; ? = inconclusive; . = no result given. Most compounds without a hit are left out; they make up all but 3.3% or so of the library.

SMILES	PI4K2A block	PI5P4Ka inh	LDHA block	DRD3 agonist	D3 antag
CC(CCc1ccccc1)NC(=O)c1ncc(Cl)c(Cl)c1Cl (configuration not stated)	.	.	7.3	.	.
O=C(COc1ccc(Cl)cc1)N/N=C/CCc1ccccc1	7.7	.	-9.1	-4.0	-60.0*
O=C(CN1CCCCC1)Nc1oc2ccccc2c(=O)c1-c1ccc(F)cc1	.	.	-0.6	.	.
O=C(/C=C/c1ccco1)N1CCN(c2ncccn2)CC1	-1.2	1.8	-1.6	3.8	-0.9
CC(Sc1nc(CN2CCOCC2)nc2ccccc12)C(=O)NC1CC1 (configuration not stated)	.	.	-2.3	.	.
Cc1ccc(Cl)cc1N1CCN(CC(=O)Nc2ccc(CN3CCCCC3)cc2)CC1	-15.6	-1.9	-4.8	-8.4	-64.9*
O=C(c1ccc(F)cc1)C(CCCCCC(CN1CCOCC1)C(=O)c1ccc(F)cc1)CN1CCOCC1 (configuration not stated)	2.1	0.9	-0.8	-13.4	-58.2*
CCOC(=O)C(=C1Nc2ccccc2N1)n1c(-c2cccnc2)nc2ccccc21	-4.3	-3.2	10.4	-12.1	-64.8*
CCc1ccc(C(=O)/C=C2\Sc3ccccc3NC2=O)cc1	-5.3	-27.7	-4.3	-10.4	-147.0*
Cc1ccc(NC(=O)c2nc(S(=O)(=O)Cc3ccccc3)ncc2Cl)cc1	-0.6	1.1	-6.2	-31.0	-86.4*
O=C(c1cc2ccccc2o1)N1CCN(Cc2ccc3c(c2)OCO3)CC1	1.8	7.3	-4.5	-19.9	-104.4*
CCCc1nc(N2CCN(CC(=O)N3CCC(C)CC3)CC2)c(C#N)c2c1CCC2	.	.	10.6	.	.
Cc1ccc(C)c(NC(=O)c2ccc3[nH]c(C)c(C)c3c2)c1	.	.	-8.6	.	.
C=C[C@]1(C)C=C2C(=O)[C@@]3(O)OC(=O)[C@@]4(CCCC(C)(C)[C@H]34)[C@@]2(O)CC1	-19.2	?	16.1	-8.9	-58.1*
FC(F)(F)c1cccc(N2CCN(c3nc4ccccc4n4cnnc34)CC2)c1	-1.3	.	-1.5	3.7	.
CCCCN(Cc1ccccc1)C1CCN(Cc2ccccc2)CC1	-0.3	-8.9	-1.8	-23.1	-76.2*
O=C(/C=C/c1ccco1)N1CCC(Cc2ccccc2)CC1	-5.0	-56.6*	-1.6	-0.6	-19.2
COC(=O)c1ccc(C23CC4(C2)[C@H](CN(Cc2cccnc2)[C@@H]4c2ccccc2)C3c2ccc(C(F)(F)F)cc2)cc1 (some centres not stated)	4.0	5.3	-15.1	3.7	-4.8
CC1(C)CC(=O)C2=C(C1)NC(=S)C(C#N)C21CCCCC1 (configuration not stated)	1.9	-61.8*	2.0	1.2	-0.7
CCOc1ccc(/C=C/C(=O)Oc2ccc(Br)cc2)cc1	.	.	-14.1	.	.
Cc1ccc(-c2cc(-c3nnc(SCC(=O)N4c5ccccc5Sc5ccc(Cl)cc54)n3N)[nH]n2)cc1	4.1	.	.	.	.
Cn1c(=O)c2c(nc(NCc3ccc(S(N)(=O)=O)cc3)n2Cc2ccc(Cl)cc2)n(C)c1=O	.	.	-23.4	.	.
CCOc1ncccc1C(=O)Nc1ccc(C)c(S(=O)(=O)N(C)C)c1	.	.	5.9	.	.
O=C(CSc1nnc(-c2cccs2)o1)c1cccc([N+](=O)[O-])c1	5.8	.	.	.	.
CCCOCc1ccc(O)c2ncccc12	-18.9	2.4	10.4	-11.9	-71.3*
COc1ccc(C2c3sc(=O)[nH]c3SC3C(=O)N(c4ccccc4)C(=O)C32)cc1 (configuration not stated)	0.8	-0.8	4.0	-7.0	-26.3
CSCCC(C(=O)Nc1c(C)cccc1C)n1c(-c2cc(C)cs2)nc2ccccc21 (configuration not stated)	-4.5	-0.7	0.4	-20.7	-65.7*
Cc1nnc(SCC(=O)Nc2ccc(OC(F)F)c(Cl)c2)n(N)c1=O	-1.6	2.8	-36.0*	-12.3	12.4
